CF NFkB block: blocks PAF-induced NF-kB reporter in cystic fibrosis cells; KKLEB NF-kB-GFP reporter, GFP fluorescence overnight; inhibition, % at 5 µM; 360,000 compounds, 0.86% hits; AID 588850;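 active means at least 50% inhibition at 5 µM, scaled per plate between neutral and stimulator controls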;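 further: PAF is a Pseudomonas aeruginosa culture filtrate used as stimulus; plate controls were PAF-stimulated DMSO wells for no effect and unstimulated DMSO wells for full effect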
TWEAK Fn14 block: blocks TWEAK-Fn14 interaction in a reporter cell assay; 360,000 compounds, 2% hits; inhibition, % at 10 µM; AID 1159606; TWEAK-stimulated Fn14 reporter cells, luciferase luminescence, 8 h; in the data active means inhibition above about 50%
HIF-2a inh: inhibitors of HIF-2a | 786-0 RCC cells HIF-2a reporter, luciferase luminescence, overnight | AID 624352 | 360,000 compounds, 0.72% hits | inhibition, % at 18.8 µM;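 active means inhibition of the luminescence signal of 40% or more relative to plate controls, in a single-dose primary screen at 18.75 µM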
KKLEB tox: counter-screen for CF NF-kB inhibitors: cytotoxicity. KKLEB CF airway cells viability, ATPlite luminescence, overnight; active compounds read low; cells stimulated with P. aeruginosa culture filtrate. activity change (cytotoxicity), % at 5 µM. 360,000 compounds, 0.36% hits. AID 602141;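 active means corrected activity change at or below -50% at 5 µM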
Peg3 prom inh: Peg3 promoter activity inhibition; AID 588405; inhibition, % at 20 µM; HeLa PEG-Prom luciferase reporter, luminescence, overnight; 360,000 compounds, 1.7% hits;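 active means inhibition of at least 50% at 20 µM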
TROY NFkB inh: inhibitors of TROY-dependent NF-kB signaling | Q293 LMP1-TROYcd NF-kB luciferase reporter, 4 h | inhibition, % at 10 µM | 360,000 compounds, 0.98% hits | AID 1347056;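 active means compounds whose plate-normalised and pattern-corrected inhibition of the luciferase reporter signal at the single screening dose is 50% or more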
Mdm2 MdmX conf: confirmation of inhibitors of human Mdm2/MdmX interaction, set 2; shares compounds with HIF-2a inh; SaOS-2 split-luciferase Mdm2/MdmX complementation, luminescence; inhibition, % at 8 µM; 740 compounds, 99% hits; AID 504601;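 active means mean inhibition of the luminescence signal across two replicates at or above 26 percent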
HIF-2a inh conf: HIF-2a inhibition, single concentration confirmation; shares compounds with HIF-2a inh; 786-0 RCC cells, HIF-2a luciferase reporter luminescence, overnight; inhibition, % at 18.8 µM; 1,800 compounds, 56% hits;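 active means mean inhibition across four replicates of at least 40 percent at the single tested concentration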
HIF-1a cs: counter-screen for HIF-2a inhibitors: HIF-1a inhibition in MiaPaCa-2 cells; 1,800 compounds, 72% hits; shares compounds with HIF-2a inh; inhibition, % at 18.8 µM; AID 651589; MiaPaCa-2 HIF-1a luciferase reporter, desferoxamine, overnight;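 active means mean inhibition of the reporter signal across four replicates at the single tested dose of 50% or more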
* = called active by the depositor; . = no result given. Compounds with a hit are over-represented: about 4% of the library has one in this group of screens.

SMILES	CF NFkB block	TWEAK Fn14 block	HIF-2a inh	KKLEB tox	Peg3 prom inh	TROY NFkB inh	HIF-2a inh conf	HIF-1a cs	others
Cc1cc2c(cc1C)CSC(c1c(O)ccc3ccccc13)SC2	41	75*	79*	-9	62*	49	6	99*
Cc1cc(S(=O)(=O)c2ccc([N+](=O)[O-])cn2)ccc1Br	91*	60*	93*	-73*	107*	72*	22	89*
CCCS(=O)(=O)c1c(S(=O)(=O)CCC)c2c(C)cccn2c1C(N)=O	3	15	7	7	9	15	.	.
COc1ccc(/C=N/Nc2cc(C)nc3ccc(Br)cc23)cc1	-127	-51	46*	-23	101*	-6	-15	106*
O=C(N/N=C/c1cc([N+](=O)[O-])ccc1O)C12CC3CC(CC(C3)C1)C2	24	-10	17	-22	37	-15	.	.
CC[C@@]1(C(=O)OC)N[C@H](CN(C)S(=O)(=O)c2ccc(-c3ccccc3)cc2)[C@@H]2C(=O)N(Cc3ccccc3)C(=O)[C@@H]21	-4	-19	0	0	-8	-8	.	.	Mdm2 MdmX conf=90*
O=C(CSc1nc2[nH]c(=O)cc(O)c2s1)Nc1nccs1	0	-7	2	9	0	2	.	.
CCCNC(=O)C1(C)CCCN(Cc2noc(-c3c(C)noc3C)n2)C1 (stereo not drawn)	-11	-7	8	2	-23	-4	.	.
O=C(C#Cc1ccccc1)c1ccco1	99*	94*	40*	-64*	105*	58*	90*	103*	Mdm2 MdmX conf=103*
Cc1cccc(C)c1NC(=O)CN	-5	-15	14	-5	-3	4	.	.
CC1CCC2(CC1)NC(=O)N(CC(=O)Nc1ccc3c(c1)OCCO3)C2=O (stereo not drawn)	-6	-7	-122	3	-94	-52	.	.
CCOC(=O)c1sc(NC(=O)c2cc(-c3ccccc3)nc3ccccc23)c(C#N)c1C	38	62*	3	-28	29	63*	.	.	Mdm2 MdmX conf=98*
C=C1CC(COc2cc(=O)oc3ccccc23)(c2ccccc2)OC1=O (stereo not drawn)	98*	67*	90*	-104*	106*	58*	57*	106*
O=C(CN(c1cccc(C(F)(F)F)c1)S(=O)(=O)c1ccc(Cl)c([N+](=O)[O-])c1)NCc1ccccc1Cl	-10	21	70*	-2	101*	-9	22	104*
Cc1ccc(NC(=O)C2CCCCC2C(=O)O)cc1C (stereo not drawn)	-12	-5	1	4	-3	3	.	.
CCOC(=O)C1CCCN(C(=O)c2cc3c(C)nc4ccccc4c3o2)C1 (stereo not drawn)	-8	18	24	3	21	17	.	.
Oc1c(C=C2N=c3ccccc3=N2)sc(=S)n1-c1ccccc1	-25	14	-14	11	1	-29	.	.
N#CC1=C(Nc2ccccc2)SC=C(c2ccc(Br)cc2)N=C1N1CCOCC1	3	-2	-14	2	4	-22	.	.
CSc1nc(C2CC2)cc(-c2cccs2)c1C#N	94*	9	51*	-63*	57*	-69	35	32
CCN(CC)CCNC(=O)c1cc2c(-c3ccc(Cl)cc3)nn(C)c2s1	-41	-71	58*	-13	88*	-74	15	88*
CCCCn1nnc(NC(=O)c2sc3cc(Cl)ccc3c2Cl)n1	-12	-6	-29	1	-30	-2	.	.
[O-]/C(=C(\C(=S)Nc1cccc2ccccc12)[n+]1ccccc1)c1ccc2c(c1)OCCO2	-5	104*	70*	12	22	84*	-40	34
COc1ccc(OCc2cccc(C(=O)NN)c2)cc1	2	-30	61*	3	-24	-55	70*	-121

Bioassay records (PubChem BioAssay)
